Screens (PubChem BioAssay)
Compounds with a hit are over-represented: about 3.8% of the library has one in this group of screens.
697 NFkB inh: lowers PMA/ionomycin-induced NF-kB signal in 697 B cells | 697 B-cell NF-kB luciferase reporter, 16 h | 0.33% of 330,000 active | AID 435022 | inhibition, % at 4 µM; in the data active = inhibition above about 35%
Mdm2 MdmX PPI: inhibitors of human Mdm2/MdmX interaction; SaOS-2 split-luciferase Mdm2/MdmX complementation, luminescence; inhibition, % at 8 µM; 3% of 330,000 active; AID 485346;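 active = inhibition of at least 50% at 8 µM in the primary screen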
Target sequence (O15151 whole entry, looked up): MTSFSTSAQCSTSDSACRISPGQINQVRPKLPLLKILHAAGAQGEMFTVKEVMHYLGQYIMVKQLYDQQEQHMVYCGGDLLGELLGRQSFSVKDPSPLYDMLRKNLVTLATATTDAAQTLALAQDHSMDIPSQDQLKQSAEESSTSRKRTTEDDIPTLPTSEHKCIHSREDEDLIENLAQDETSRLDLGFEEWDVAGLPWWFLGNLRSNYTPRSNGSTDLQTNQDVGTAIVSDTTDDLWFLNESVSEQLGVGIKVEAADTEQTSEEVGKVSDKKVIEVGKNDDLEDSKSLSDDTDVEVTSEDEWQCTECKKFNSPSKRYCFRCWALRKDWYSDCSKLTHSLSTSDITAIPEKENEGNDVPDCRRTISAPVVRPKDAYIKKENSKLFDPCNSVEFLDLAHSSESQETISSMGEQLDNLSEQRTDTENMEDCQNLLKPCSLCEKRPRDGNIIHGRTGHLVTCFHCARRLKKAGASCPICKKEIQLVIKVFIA
Target sequence (Q00987 whole entry, looked up): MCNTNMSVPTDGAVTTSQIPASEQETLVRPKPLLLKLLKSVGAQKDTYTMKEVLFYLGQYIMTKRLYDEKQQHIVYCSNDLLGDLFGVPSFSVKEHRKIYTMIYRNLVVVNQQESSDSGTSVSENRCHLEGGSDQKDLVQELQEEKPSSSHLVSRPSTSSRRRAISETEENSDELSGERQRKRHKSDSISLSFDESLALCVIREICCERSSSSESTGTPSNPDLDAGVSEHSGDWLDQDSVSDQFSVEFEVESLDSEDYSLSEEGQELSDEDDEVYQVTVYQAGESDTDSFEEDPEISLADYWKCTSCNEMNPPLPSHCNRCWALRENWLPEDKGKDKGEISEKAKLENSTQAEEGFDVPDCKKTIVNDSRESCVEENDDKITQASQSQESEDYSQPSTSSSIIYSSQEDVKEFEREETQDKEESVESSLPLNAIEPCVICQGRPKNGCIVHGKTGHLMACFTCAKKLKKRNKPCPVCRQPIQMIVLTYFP
Jurkat NFkB inh: lowers PMA/ionomycin-induced NF-kB signal in Jurkat cells; PMA/ionomycin-induced NF-kB luciferase reporter, luminescence; inhibition, % at 4 µM; 0.53% of 330,000 active; AID 435003; in the data active = inhibition above about 50%
NTR1 ag: activates human neurotensin receptor 1 | NTR1-U2OS beta-arrestin-GFP spot imaging, agonist mode | activation, % at 20 µM | 0.17% of 330,000 active | AID 493036;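 active = activation at or above 40% of the spot to cytoplasm intensity ratio, with at least 20 cells analyzed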
Beta apoptosis: blocks beta cell apoptosis; INS-1E cytokine-induced death, ATP luminescence, 48 h; percent of positive-control rescue, neutral wells zero; protection from apoptosis, % (test concentration not listed); 0.8% of 300,000 active;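 active = Every replicate reaches about 75%, or at least half do and their mean reaches it too, limit read from the data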;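 also: higher means more ATP so stronger rescue from cytokine killing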
Bfl-1 A1 inh: inhibitors of the anti-apoptotic protein A1, read as caspase activation; MEF A1-2A-BIM cells, Caspase-Glo 3/7 luminescence, 3 h; percent of clofoctol response, vehicle zero; caspase activation, % (no concentration beside the values); 0.066% of 330,000 active;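 active = over half of replicate activation scores above 10%, or exactly half above 10 with the replicate mean above 10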
Jurkat NFkB conf: lowers PMA/ionomycin-induced NF-kB signal in Jurkat cells; Jurkat NF-kB luciferase, 16 h; inhibition, % at 4 µM; 27% of 2,700 active; shares compounds with Jurkat NFkB inh; AID 435020;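 active = inhibition reaching about 45% at 4 µM in either replicate, limit read from the data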
697 NFkB conf: lowers PMA/ionomycin-induced NF-kB signal in 697 B cells; shares compounds with 697 NFkB inh; 697 B-cell NF-kB luciferase, 16 h; AID 449746; inhibition, % at 4 µM; 35% of 2,000 active; in the data active = inhibition mostly above about 28%, no sharp cut-off; inactive = mostly below about 22%
Mdm2-MdmX conf: human Mdm2/MdmX binding inhibition, confirmed; shares compounds with Mdm2 MdmX PPI; luminescent assay; inhibition, % at 8 µM; 55% of 10,000 active; AID 489028; in the data active = inhibition above about 40%
Full FLuc ctr: counter-screen for Mdm2/MdmX inhibitors: full-length luciferase. shares compounds with Mdm2 MdmX PPI. SaOS-2 full-length luciferase counterscreen, luminescence. inhibition, % at 8 µM. 77% of 6,200 active. AID 504607;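 active = mean inhibition at 8 µM reaching about 37%, which flags the compound as non-specific, limit read from the data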;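 also: p53-null SaOS-2 cells with luciferase driven by a doxycycline-inducible promoter; compound on cells about two nights before reading with doxycycline added after day one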
Numbers stand for hits; - = inactive; ? = inconclusive; . = no result shown.

SMILES | 697 NFkB inh | Mdm2 MdmX PPI | Jurkat NFkB inh | NTR1 ag | Beta apoptosis | Bfl-1 A1 inh | Jurkat NFkB conf | Mdm2-MdmX conf | Full FLuc ctr | others
O=C(NCCCN1CCOCC1)c1cc(-c2ccc(Cl)c(Cl)c2)on1 | - | - | - | - | - | - | . | . | .
Cc1cc2oc3ccc(NCCCN4CCOCC4)cc3c(=O)c2cc1C | - | - | - | - | - | - | . | . | .
CCN(CC)c1ccc(/C=N/Nc2nc(C)cc(=O)[nH]2)c(O)c1 | - | 63.7 | 58.7 | - | - | - | - | 80.4 | -
NC(=O)c1c(NC(=O)c2ccc([N+](=O)[O-])o2)sc2c1CCCC2 | - | - | - | - | - | - | . | . | .
O=C(c1cn(Cc2ccccc2)nc1-c1ccccc1)N1CCN(c2ccccn2)CC1 | - | 52.6 | 53.0 | - | - | - | - | 50.0 | 71.2
CC[C@@]1(O)C(=O)OCc2c1cc1n(c2=O)Cc2cc3c(N)cccc3nc2-1 | 77.5 | 100.3 | 81.2 | - | 98.4 | - | 84.1 | 95.8 | 52.8 | 697 NFkB conf=-
O=S(=O)(Nc1cccc2cccnc12)c1ccccc1 | - | 100.3 | 100.9 | - | - | - | - | 99.7 | 52.1
COc1cccc(OCc2ccc(Cl)cc2)c1C#N | - | - | - | - | - | - | - | . | . | 697 NFkB conf=-
Cc1cc(C)cc(C(=O)N2CC(=O)Nc3ccccc32)c1 | - | 58 | 60 | - | - | - | 56 | 60 | 77
CCc1sc(C(=O)N2CCc3ccccc32)cc1C | - | - | - | - | - | - | - | . | .
COc1ccc(/C=C/C(=O)c2cc(F)ccc2OC(=O)c2ccccc2C)cc1OC | - | 60.6 | 59.7 | - | - | - | - | 66.4 | 117.0
O=S1(=O)Nc2c(ccc3cccnc23)-c2ccccc21 | - | 100.3 | 69.1 | - | - | - | 53.9 | 96.7 | 54.0
NC(=O)CC(NC(=O)c1ccccc1)c1ccc(N2CCCCCCC2)c([N+](=O)[O-])c1 (stereo not given) | - | - | - | - | - | - | . | . | .
CCn1c(C(=O)O)c(S(=O)(=O)c2ccc(Cl)cc2)c2ccccc21 | - | - | - | - | - | - | . | . | .
COc1ccc2c(c1)CCc1c(C(=O)NC3CCCCC3)noc1-2 | - | - | - | - | - | ? | - | . | .
Cc1cccc(/C(N)=N/OC(=O)c2ccc3c(c2)OCO3)c1 | - | - | - | - | - | - | . | . | . | 697 NFkB conf=-
Cc1cccc(-c2nc(=S)c3c(o2)CCCC3)c1 | - | - | - | - | - | - | - | . | .
O=C(C1CCC(C(=O)N2CCc3ccccc32)CC1)N1CCc2ccccc21 (stereo not given) | - | - | - | - | . | - | . | . | .
CCOc1ccccc1N1CCN(C(=O)c2cc3ccccc3cc2OC)CC1 | - | 57.1 | 56.7 | - | . | . | - | 80.0 | 69.3
CCOCCCN(C(=O)c1snc(C(N)=O)c1N)C(C(=O)NC1CCCC1)c1ccc(O)cc1 (stereo not given) | - | - | - | - | - | - | . | . | .
Cc1cc(C)c(NN=c2c(=O)c3ccccc3c2=O)c(C)c1 | - | - | - | - | - | - | - | . | .
Cc1cccc(OCC(O)Cn2c(=N)n(Cc3ccccc3)c3ccccc32)c1 (stereo not given) | - | 88 | 62 | - | - | - | - | 64 | 64
CCCCCc1ccc(OCCCC[n+]2ccc(C)cc2)c(CCCCC)c1 | - | 96.2 | 53.9 | - | 111.3 | - | 54.3 | 86.1 | 55.2
O=C(Nc1ccccc1)C(=O)Nc1ccc2c(c1)N(C(=O)C1CC1)CCC2 | - | - | - | - | - | - | - | . | .
Cc1cc2oc3ccc(NCCCn4ccnc4)cc3c(=O)c2cc1C | - | - | - | - | . | - | - | . | .
SMILES | 697 NFkB inh | Mdm2 MdmX PPI | Jurkat NFkB inh | NTR1 ag | Beta apoptosis | Bfl-1 A1 inh | Jurkat NFkB conf | Mdm2-MdmX conf | Full FLuc ctr | others
CCOC(=O)c1c(C)[nH]c(C(=O)CSc2ccccc2)c1C | - | - | - | - | - | - | - | . | . | 697 NFkB conf=-
COc1ccc(OC)c(C2CC(=O)c3c([nH]c(C(=O)OC(C)C)c3C)C2)c1 (stereo not given) | - | 51.8 | 59.8 | - | - | - | 57.6 | 44.2 | 83.2
CCc1cccc2sc(N3CCN(C(=O)c4ccc([N+](=O)[O-])o4)CC3)nc12 | - | 93.8 | 50.8 | - | - | - | - | 75.2 | 46.4
Cc1c(C(=O)OC2CCCC2)[nH]c2c1C(=O)CC(c1ccco1)C2 (stereo not given) | - | 68.0 | 66.7 | - | - | - | 56.6 | 47.8 | 78.4
CCCCCCCCCCOC(=O)Cn1c(COc2ccccc2OC)[n+](C)c2ccccc21 | 38.7 | 99.8 | 56.8 | - | 107.2 | - | 60.2 | 89.4 | - | 697 NFkB conf=52.8
Cc1ccc2cccc(NS(=O)(=O)c3ccccc3)c2n1 | - | 83.8 | 98.6 | - | - | - | - | 95.0 | -
CC1C/C(=C/c2cccn2C)C(=O)/C(=C/c2cccn2C)C1 (stereo not given) | - | - | - | - | - | - | . | . | .
Nc1c2c(nc3sc4c(c13)CCCCC4)CCCCC2 | - | - | - | - | - | - | - | . | . | 697 NFkB conf=-
COc1ccccc1NC(=S)N1CC(C)(C)C1=O | - | - | - | - | - | - | . | . | .
Cc1cc(-c2ccc(S(=O)(=O)N(C)c3ccc(C)c(C)c3)s2)on1 | - | 56 | 57 | - | - | - | - | 54 | 47
N=c1c2c(-c3ccccc3)c(-c3ccccc3)n(Cc3ccco3)c2ncn1CCCO | - | 61 | 56 | - | - | - | - | - | 59
CCCCCc1ccc(OCCCC[n+]2cccc(C)c2)c(CCCCC)c1 | 42.3 | 83.3 | 62.9 | - | 111.0 | - | 57.8 | 90.0 | 59.8 | 697 NFkB conf=48.5
CCc1ccc(C2=NN(S(C)(=O)=O)C(c3cccs3)C2)cc1 (stereo not given) | - | - | - | - | - | - | - | . | .
Cc1ccc(COc2ccc(C)nc2[N+](=O)[O-])cc1 | - | - | - | - | - | - | - | . | .
O=C(c1ccc(CS(=O)c2ccccc2Cl)o1)N1CCN(c2ccccn2)CC1 (stereo not given) | - | 63 | 52 | - | - | - | - | 56 | 45
COC(=O)Nc1ccc(S(=O)(=O)N2c3ccccc3CCC2C)cc1 (stereo not given) | - | 58 | 53 | - | - | - | - | 63 | 60
Cc1ccc2oc(/N=C(\N)NC(=O)C3CC3)nc2c1 | - | - | - | - | - | - | . | . | . | 697 NFkB conf=-
